A selection: hits, their analogues and other compounds. The true share with any hit is near 6%.
VDR inh: Inhibitors of the vitamin D receptor (VDR): qHTS; Potency, µM, actives largely listed as inhibitors; 400,000 tested, 0.93% active; VDR-SRC2-3 peptide fluorescence polarization, 2 h; Vitamin D3 receptor (Homo sapiens), P11473
Target sequence (P11473 whole entry, looked up): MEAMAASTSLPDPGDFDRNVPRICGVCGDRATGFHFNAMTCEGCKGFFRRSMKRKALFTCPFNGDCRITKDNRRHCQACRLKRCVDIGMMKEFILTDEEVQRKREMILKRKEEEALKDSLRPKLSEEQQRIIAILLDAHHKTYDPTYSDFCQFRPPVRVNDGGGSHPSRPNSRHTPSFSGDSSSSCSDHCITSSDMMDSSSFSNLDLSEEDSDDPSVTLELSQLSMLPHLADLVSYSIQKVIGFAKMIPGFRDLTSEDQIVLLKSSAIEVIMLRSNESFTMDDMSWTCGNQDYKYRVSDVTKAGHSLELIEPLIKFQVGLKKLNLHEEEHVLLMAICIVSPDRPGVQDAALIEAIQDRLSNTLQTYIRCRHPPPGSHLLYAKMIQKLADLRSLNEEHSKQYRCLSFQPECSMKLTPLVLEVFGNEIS
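Two reagent solutions held at 4 deg C in the dark were dispensed, compounds pinned at 23 nl, and the mixture incubated 2 h at room temperature. Read-out: fluorescence polarization of VDR–SRC2-3 peptide binding.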
PLK1 PBD block: qHTS for Inhibitors of PLK1-PDB (polo-like kinase 1 - polo-box domain): Primary Screen; 360,000 tested, 2.8% active; Serine/threonine-protein kinase PLK1 (Homo sapiens), P53350; Potency, µM, actives largely listed as inhibitors; Plk1 PBD binding of FITC phosphopeptide, fluorescence polarization; note: series mostly up to about 57 µM; nearly all actives have a fitted effect of over 65% in size
Tau fibril ThT: qHTS for Inhibitors of Tau Fibril Formation, Thioflavin T Binding; Microtubule-associated protein tau (Homo sapiens), P10636; 270,000 tested, 2.1% active; Potency, µM (highest dose often 57.4 µM), hits mostly inhibitors; recombinant tau K18 P301L, heparin-induced fibrillization, ThT fluorescence; AID 1460, 2008; note: nearly all actives have a fitted effect of over 55% in size
Target sequence (P10636 561-689 P618L limits assumed): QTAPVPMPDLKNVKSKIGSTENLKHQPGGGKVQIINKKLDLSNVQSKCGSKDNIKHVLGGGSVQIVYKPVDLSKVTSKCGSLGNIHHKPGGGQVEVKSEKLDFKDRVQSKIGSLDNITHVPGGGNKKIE
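K18 P301L tau (15 uM + 0.24 uM Alexa 594-tagged), heparin 20 uM, NaOAc pH 7, 6 h 37 C; ThT 30 uM, 1 h RT, ex 450/em 510 nm.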
Tau FP inhib: qHTS for Inhibitors of Tau Fibril Formation, Fluorescence Polarization. Microtubule-associated protein tau (Homo sapiens), P10636. K18 P301L tau heparin fibrillization, Alexa594 FP, 6 h. Potency, µM (series often up to 57.7 µM), most hits filed as inhibitors. 280,000 tested, 0.39% active; note: nearly all actives have a fitted effect of over 55% in size
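FP of Alexa 594-tau after heparin (20 uM) induction. Substrate: human K18 P301L, 15 uM unlabeled, 0.24 uM labeled. Buffer 100 mM sodium acetate pH 7. 6 hr, 37 C.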
Tau fluor counter: Counterscreen qHTS for Inhibitors of Tau Fibril Formation, Fluorescence Polarization. tau K18 P301L (four-repeat tau fragment) Alexa594 fluorescence, heparin fibrillization. Potency, µM (series often up to 57.7 µM). 280,000 tested, 0.93% active; note: nearly all actives have a fitted effect of over 55% in size
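Human K18 P301L tau (15 uM unlabeled plus 0.24 uM Alexa 594-labeled, final) in 100 mM sodium acetate pH 7 was mixed with compound and 20 uM heparin and incubated 6 hr at 37 C.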
Sfp inh: qHTS Assay for Inhibitors of Bacillus subtilis Sfp phosphopantetheinyl transferase (PPTase). Biochemical Sfp PPTase activity, qHTS. AID 1490, 2009. Potency, µM, most hits filed as inhibitors. 310,000 tested, 3.5% active;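 note: the enzyme is Sfp with the accession as filed and its product quenches rhodamine fluorescence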
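After 15 min at room temperature with compound, 15 nM Sfp received 5 uM rhodamine-CoA plus 12.5 uM BHQ-2-ybbR (50 mM Hepes pH 7.6, 10 mM MgCl2). Rate came from the fluorescence difference over 30 min, ex 525/em 598 nm.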
Of the large screens only hits and unclear results are named; the others gave an inactive call; ! = a repeat was not active. Calls come from the whole dose curve; as a rule, active = well fitted curve in the direction sought with a large enough effect; inconclusive = small, poorly fitted or top-dose-only effect, or another doubt; inactive = no such curve, though single readings can be large; an effect the other way counts as inactive or inconclusive.

CCC(=O)Nc1ccc(Cl)c(-c2nc3ccccc3[nH]2)c1	none (no result: PLK1 PBD block, Sfp inh)
Clc1ccc(-c2nn3c(-c4ccncc4)nnc3s2)c(Cl)c1	none (no result: VDR inh, PLK1 PBD block)
COc1ccc(-c2nsc(NC(=O)COc3ccc(C)c(C)c3)n2)cc1	Tau fluor counter inconclusive (no result: PLK1 PBD block, Sfp inh)
c1ccc(-c2ccc(N3CCCC4(CCNCC4)C3)cc2)cc1	VDR inh inconclusive, Sfp inh 28µM (no result: PLK1 PBD block, Tau fibril ThT, Tau FP inhib, Tau fluor counter)
Cc1ccccc1NC(=O)CSc1ncc2c(n1)-c1ccccc1N(C)S2(=O)=O	Tau FP inhib inconclusive (no result: PLK1 PBD block, Sfp inh)
CCn1cc2nc(SCc3ccccc3Cl)n(Cc3ccc(OC)cc3)c(=O)c2n1	none (no result: PLK1 PBD block, Sfp inh)
Brc1ccc(-c2nn3c(-c4ccncc4)nnc3s2)o1	none (no result: VDR inh, PLK1 PBD block)
CCOc1ccc(NC(=O)Cn2c(=O)cc(C)c3c(C)nn(-c4cccc(Cl)c4C)c32)cc1	none (no result: PLK1 PBD block, Sfp inh)
Cc1cccc(C)c1-n1cccc1/C=C1/C(=N)N2C(=NC1=O)SN=C2S(C)(=O)=O	VDR inh inconclusive, PLK1 PBD block 21µM, Tau fibril ThT inconclusive
O=C(NCCN1CCOCC1)c1cc(S(=O)(=O)Nc2ccccc2F)c(Cl)cc1Cl	PLK1 PBD block 34µM (no result: Tau fibril ThT)
O=C(CN1C(=O)CCc2cc(S(=O)(=O)N3CCOCC3)ccc21)Nc1cccc(Cl)c1	none (no result: PLK1 PBD block, Sfp inh)
O=C1OCCC1=COCCCCCCOC=C1CCOC1=O	none (no result: VDR inh, Tau fibril ThT, Tau FP inhib, Tau fluor counter, Sfp inh)
COc1ccc(CCNC(=O)c2c(C)oc3nc(C)nc(N4CCOCC4)c23)cc1OC	none (no result: PLK1 PBD block, Sfp inh)
CCOC(=O)N1CCc2c(sc3c2c(=O)n(-c2ccccc2)c(=O)n3CC(=O)Nc2ccc(OC)cc2OC)C1	none (no result: PLK1 PBD block, Sfp inh)
O=C(Nc1ccc2c(c1)OCO2)[C@@H]1[C@@H]2C(=O)N(C3CCCCC3)C(=O)[C@@H]2C2c3ccccc3C=CN21 (stereo not given in full)	Tau fibril ThT inconclusive, Tau fluor counter inconclusive (no result: VDR inh, PLK1 PBD block)
CCOC(=O)c1c(NC(=O)c2ccccc2C)sc2c1CCCC2	VDR inh 79.4µM, Tau fibril ThT 31.6µM, Tau FP inhib inconclusive (no result: PLK1 PBD block, Sfp inh)
O=C(CC1Oc2ccccc2NC1=O)NCc1ccccc1 (stereo not given)	VDR inh inconclusive, PLK1 PBD block 21µM
CC(C)=CCC[C@H](C)C[C@@H]1CC2=C(C(=O)OC(C)(C)O2)[C@@H](c2ccc(F)cc2)O1	none (no result: VDR inh, Tau fibril ThT, Tau FP inhib, Tau fluor counter, Sfp inh)
Cc1cc(/C=C2\SC(=Nc3ccccc3)NC2=O)c(C)n1-c1ccc(S(N)(=O)=O)cc1	Tau fibril ThT inconclusive, Tau fluor counter inconclusive
NC(N)=NC(=O)Cc1c(Cl)cccc1Cl	Tau FP inhib inconclusive, Sfp inh 89µM!
CCCCCc1ccc2cc(C#N)ccc2n1	none (no result: VDR inh, Tau fibril ThT, Tau FP inhib, Tau fluor counter, Sfp inh)
NC(=O)CC(NSc1ccccc1[N+](=O)[O-])C(=O)O (stereo not given)	VDR inh inconclusive, PLK1 PBD block 3.8µM, Tau fibril ThT inconclusive, Tau FP inhib inconclusive, Sfp inh 50µM
O=C(c1cc2cc(Cl)ccc2[nH]1)N1CCN(Cc2ccc3c(c2)OCO3)CC1	none (no result: Tau fibril ThT, Tau FP inhib, Tau fluor counter)
Cc1ccc([C@H]2C(C(=O)O)=CC[C@@H](c3ccc(Cl)cc3)N2S(=O)(=O)c2ccc(C)cc2)cc1	PLK1 PBD block inconclusive (no result: Tau fibril ThT, Tau FP inhib, Tau fluor counter, Sfp inh)
Cc1ccc(CSc2nc3ccccc3c(=O)n2Cc2ccco2)cc1	PLK1 PBD block 27µM
O=C(Nc1nc2cc3c(cc2s1)OCCO3)c1ccncc1	VDR inh inconclusive, PLK1 PBD block 21.2µM, Tau fibril ThT inconclusive, Tau FP inhib inconclusive
CC(C)(C)C(=O)[C@@H]1[C@@H]2C(=O)N(C3CCCCC3)C(=O)[C@@H]2[C@H]2c3ccccc3C=CN12	PLK1 PBD block 27µM, Tau fibril ThT 32µM, Tau FP inhib inconclusive, Tau fluor counter inconclusive
CCSc1nnc(NC(=O)CSc2sc3c(O)cc(=O)[nH]c3c2C#N)s1	PLK1 PBD block 12µM (no result: Tau fibril ThT, Tau FP inhib, Tau fluor counter)
COc1ccc(S(=O)(=O)N2CN(Cc3ccco3)c3nc4ccccc4nc32)cc1	Tau fibril ThT 22µM, Tau FP inhib inconclusive, Sfp inh 56µM
Cc1c(C(=O)N2CCCC2)oc2c1-c1nn(CC(=O)NC(C)c3ccccc3)cc1CC2 (stereo not given)	Tau fibril ThT inconclusive (no result: PLK1 PBD block, Sfp inh)
Cc1ccc(S(=O)(=O)Nc2ccc(Br)cc2C(NCC(=O)O)c2ccccc2)cc1 (stereo not given)	none
